From PubChem BioAssay (EPA / NIEHS)
The source made the active and inactive calls. How the source made its calls: active means hit-call score of the fitted dose curve at least 0.9, where 1 is the maximum; inactive means score below 0.9.

These molecules were tested against Transcription factor E2F1 (Homo sapiens) (UniProt Q01094) (assay: ATG_E2F_CIS: Attagene CIS-FACTORIAL HepG2 Assay for human E2F Transcription Factor 1 (AID 2282935)). Details: HepG2 Attagene cis-reporter, E2F reporter RNA transcripts; actives raise or lower the signal.
Procedure: ATG_CIS is a cell-based, multiplexed-readout assay that uses HepG2, a human liver cell line, with measurements taken at 24 hours after chemical dosing in a 24-well plate.ATG_E2F_CIS is one of 52 assay component(s) measured or calculated from the ATG_CIS assay. It is designed to make measurements of mRNA induction, a form of inducible reporter, as detected with fluorescence intensity signals by Reverse transcription polymerase chain reaction (RT-PCR) and Capillary electrophoresis technology.Data from the assay component ATG_E2F_CIS was analyzed into 1 assay endpoint. This assay endpoint, ATG_E2F_CIS, was analyzed with bidirectional fitting relative to DMSO as the negative control and baseline of activity. Using a type of inducible reporter, measures of mRNA for gain or loss-of-signal activity can be used to understand the reporter gene at the transcription factor-level as they relate to the gene E2F1. Furthermore, this assay endpoint can be referred to as a primary readout, because this assay has produced multiple assay endpoints where this one serves a reporter gene function. To generalize the intended target to other relatable targets, this assay endpoint is annotated to the dna binding intended target family, where the subfamily is E2F transcription factor.
Human liver HepG2 cells are transiently transfected with multiple reporter transcription units (MRTUs) in 6-well plates using FuGene 6 reagent (Roche; 3 ml FuGene/1 mg DNA). The MRTU constructs are regulated by a cis-regulating element (promoter). […] A major difference between the CIS and TRANS system is that in CIS activities of endogenous TFs are measured, whereas the TRANS assay evaluates changes in activities of exogenous, chimeric NR-Gal4 proteins. […] At the end of 24 hour incubation, total RNA was isolated using TriZol reagent (Invitrogen). The isolated RNA is then reverse-transcribed using oligo(dT) primer and Mo-MLV reverse transcriptase (Invitrogen) with DNAse I (Ambion) treatment for 30 min. The one-tenth of the produced cDNA was amplified by PCR using Taq DNA polymerase (Invitrogen) and two reporter sequence-specific primers. The PCR products were fluorescently labeled by primer extension with 6-arboxyfluorescein (6-FAM) 5'-labeled reporter sequence-specific primer (2 min at 95 C, 20 s at 68 C and 10 min at 72 C) and these products were digested with 5U of HpaI (New England Biolabs) for 2h at 37 C. The fragments were purified using Qiaquick PCR columns (Qiagen), analyzed on an ABI 3130xL genetic analyzer (Applied Biosystems) with peak positions identified by using a set of X-rhodamine (ROX)-labeled MapMarker1000 molecular weight standards (BioVentures). The raw capillary electrophoresis data was processed using Attagraph software (Attagene).

Chain of Transcription factor E2F1 (Homo sapiens) (Q01094 whole entry, looked up): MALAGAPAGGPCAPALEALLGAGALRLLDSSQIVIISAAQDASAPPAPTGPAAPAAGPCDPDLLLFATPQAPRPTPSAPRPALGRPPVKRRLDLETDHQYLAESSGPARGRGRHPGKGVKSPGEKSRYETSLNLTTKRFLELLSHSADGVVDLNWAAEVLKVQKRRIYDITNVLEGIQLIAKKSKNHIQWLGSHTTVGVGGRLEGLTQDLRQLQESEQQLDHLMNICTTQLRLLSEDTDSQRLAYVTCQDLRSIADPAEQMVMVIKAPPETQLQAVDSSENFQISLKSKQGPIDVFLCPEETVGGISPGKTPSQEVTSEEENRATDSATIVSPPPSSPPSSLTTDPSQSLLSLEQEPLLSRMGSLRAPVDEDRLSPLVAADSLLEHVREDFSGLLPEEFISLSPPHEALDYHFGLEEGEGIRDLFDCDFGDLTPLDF

Row | Structure (SMILES) | outcome | AC50
1 | CC(C)CCOCc1ccccc1 | inactive | –
2 | COc1cc(C)ccc1O | inactive | –
3 | O=S(=O)(O)c1ccc(Nc2nc(Nc3ccc(C=Cc4ccc(Nc5nc(Nc6ccc(S(=O)(=O)O)cc6)nc(N(CCO)CCO)n5)cc4S(=O)(=O)O)c(S(=O)(=O)O)c3)nc(N(CCO)CCO)n2)cc1 | inactive | –
4 | Cc1ccc([N+](=O)[O-])cc1N | inactive | –
5 | CC(c1cc(C(C)(C)C)cc(C(C)(C)C)c1O)c1cc(C(C)(C)C)cc(C(C)(C)C)c1O | inactive | –
6 | CCCCCC[C@@H](O)C/C=C\CCCCCCCC(=O)OCC(O)CO (stereo not given in full) | – | 133 µM (active)
7 | CC(=O)/C=C/C1C(C)=CCCC1(C)C (stereo not given) | inactive | –
8 | COC(=O)C=Cc1ccccc1 | inactive | –
9 | CCCCCCCC(=O)OCC | inactive | –
10 | C=CC(C)(CCC=C(C)C)OC(=O)C=Cc1ccccc1 (stereo not given) | inactive | –
11 | CC(C)=CCl | inactive | –
12 | CCNc1nc(NC(C)(C)C)nc(OC)n1 | inactive | –
13 | COC(Cc1ccccc1)OC | inactive | –
14 | Nc1nc(N)nc(-c2ccccc2)n1 | inactive | –
15 | CC(C)C(=O)OCCc1ccccc1 | inactive | –
16 | Cn1cccc1 | inactive | –
17 | CC(C)CO | inactive | –
18 | CCCCC(CC)COC(=O)/C=C/c1ccc(OC)cc1 (stereo not given) | inactive | –
19 | c1ccc2cnccc2c1 | inactive | –
20 | CC(C)c1ccc2ncccc2c1 | inactive | –

Row | Structure (SMILES) | outcome | AC50
21 | CCCCCCCCCCCC(C)=O | inactive | –
22 | CN1CCN(C)CC1 | inactive | –
23 | CCCCOCC(C)O (stereo not given) | inactive | –
24 | C=CC(=O)OCCCCCCCC(C)C | inactive | –
25 | CC(=O)OCc1ccccc1 | inactive | –
26 | C=C[Si](OCCOC)(OCCOC)OCCOC | inactive | –
27 | CC/C=C\CCOC(=O)c1ccccc1O | inactive | –
28 | O=S(=O)(O)c1ccc(N=Nc2c(O)ccc3ccccc23)cc1 | inactive | –
29 | CC(C)[N+](C)(CCOC(=O)C1c2ccccc2Oc2ccccc21)C(C)C | inactive | –
30 | C=Cc1ccc(OC(C)=O)cc1 | inactive | –
31 | CC(=O)OCC=C(C)C | inactive | –
32 | COC(C=C(C)CCC=C(C)C)OC | inactive | –
33 | CC(C)C(=O)OCCOc1ccccc1 | inactive | –
34 | Nc1ccc(C(=O)OCCCOC(=O)c2ccc(N)cc2)cc1 | inactive | –
35 | CCC(C)c1ccccc1 (stereo not given) | inactive | –
36 | CC1=CCC2CC1C2(C)C (stereo not given) | inactive | –
37 | CCCCCC1=CCCC1=O | inactive | –
38 | CC(C)(CO)COC(=O)C(C)(C)CO | inactive | –
39 | CCC[Si](OC)(OC)OC | inactive | –
40 | CCC(C)N (stereo not given) | inactive | –
